# Data as given in PubChem BioAssay (NCATS).
# Results filed as inconclusive are left out. Entries that show only a call come without a potency. Calls of active or inactive are those of the source. Calls follow the shape of the dose curve; as a rule, active = well fitted curve in the direction sought with a large enough effect; inconclusive = small, poorly fitted or top-dose-only effect, or another doubt; inactive = no such curve, though single readings can be large; an effect the other way counts as inactive or inconclusive.
# Key:
# [1] = P-glycoprotein substrates identified in KB-3-1 adenocarcinoma cell line, qHTS therapeutic library screen (AID 1346986); also: nearly all actives have a fitted effect of over 60% in size
# Summary of the method: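 KB-3-1 parental cells and P-gp-overexpressing KB-8-5-11 (colchicine omitted during assay) plated at 500 cells/well, dosed in dose-response, incubated 72 h at 37 degree C. CellTiter-Glo luminescence read; KB-8-5-11 also tested with tariquidar.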
# [2] = P-glycoprotein substrates identified in KB-8-5-11 adenocarcinoma cell line, qHTS therapeutic library screen (AID 1346987); also: nearly all actives have a fitted effect of over 65% in size
# Summary of the method: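 P-gp-mediated resistance screen: KB-8-5-11 cells treated 72 h with compounds in dose-response. CellTiter-Glo viability.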
# [3] = system: Zika virus NS2B-NS3 protease (linked construct); test: Confirmatory screen NINDS AMC qHTS for Zika virus inhibitors (AID 1347152); also: potency is read from the fitted curve at half-maximal effect; nearly all actives have a fitted effect of over 70% in size
# Summary of the method: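 Linked NS2B-NS3 protease, 1 nM, in 10 mM Tris-HCl pH 8.0, 0.01% Tween 20; compounds preincubated 15 min at room temperature. Nle-KRR-AMC 10 microM (Km 18.3 µM); 15-min fluorescence change (340/450 nm) fitted to 4-parameter Hill.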
# [4] = Confirmatory screen GU Rhodamine qHTS for Zika virus inhibitors qHTS (AID 1347157); also: potency is read from the fitted curve at half-maximal effect; nearly all actives have a fitted effect of over 70% in size
# Summary of the method: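 Percent inhibition derives from the 15-min fluorescence change (ex 480, em 540 nm), normalized to no-enzyme and no-inhibitor wells. Reactions contained 25 nM NS2B-NS3 complex and 1.5 microM substrate in 10 mM Tris-HCl pH 8.0.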
# [5] = system: Zika virus NS2B-NS3 protease (unlinked complex); test: Primary screen GU Rhodamine qHTS for Zika virus inhibitors: Unlinked NS2B-NS3 protease assay (AID 1347159); also: nearly all actives have a fitted effect of over 60% in size; also: potency is read from the fitted curve at half-maximal effect
# Summary of the method: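 A qHTS format was used, with compound concentrations ranging up to 114 microM. Each compound was preincubated with 25 nM NS2B-NS3 protease, and the substrate was then added at 1.5 microM. Curves were fitted with a 4-parameter Hill model.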
# [6] = system: Zika virus NS2B-NS3 protease (linked construct); test: Primary screen NINDS Rhodamine qHTS for Zika virus inhibitors (AID 1347160); also: nearly all actives have a fitted effect of over 55% in size; also: potency is read from the fitted curve at half-maximal effect
# Summary of the method: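 Kinetic fluorescence (Ex 480 nm, Em 540 nm) over 15 min with 1.5 microM Rhodamine110 peptide and 25 nM linked protease.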
# [7] = Confirmatory screen NINDS Rhodamine qHTS for Zika virus inhibitors (AID 1347161); also: potency is read from the fitted curve at half-maximal effect; nearly all actives have a fitted effect of over 60% in size
# Summary of the method: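 Aprotinin served as in-plate control. Conditions: 25 nM linked NS2B-NS3, pH 8.0 Tris buffer, titrated compounds, 15 min preincubation and 15 min reaction with 1.5 microM Rhod110 substrate at room temperature.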
# [8] = Vero cells viability qHTS for Zika virus inhibitors (AID 1347167)
# Summary of the method: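 Counter-screen for cytotoxicity of hits from NS2B-NS3 protease qHTS. Overnight-attached cells (2.5 x 10^5 cells/mL, DMEM/4% FBS) were dosed in titration, incubated 24 to 48 hours, then assayed by CellTiter Glo.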
# [9] = system: Zika virus NS2B-NS3 protease (unlinked complex); test: Confirmatory screen GU AMC qHTS for Zika virus inhibitors (AID 1347153);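 also: enzyme at 25 nM with substrate at 10 µM below its Km of 18.3 µM; potency is read from the fitted curve at half-maximal effect; nearly all actives have a fitted effect of over 70% in size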
# Summary of the method: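 Fluorescence change (ex 340/em 450 nm) over 15 min, ~20% substrate conversion, normalized to no-inhibitor and no-enzyme controls, then Hill-fitted. Unlinked protease at 25 nM; AMC peptide 10 µM.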
# [10] = system: Zika virus NS2B-NS3 protease (linked); test: 384 well plate NINDS AMC confirmatory qHTS for Zika virus inhibitors (AID 1347163);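 also: linked protease at 5 30 or 60 nM final depending on run; fluorescence of AMC released from Ac-VKTGKR-AMC peptide cleaved by the protease; top concentration of the series differs between compounds; nearly all actives have a fitted effect of over 50% in size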
# Summary of the method: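 Linked protease 5/30/60 nM final; cpds up to 1 mM final, ~15 min preinc. Substrate Ac-VKTGKR-AMC 30 microM final. RT, dark, 25 min; FI ex 355/em 460; normalized to no-enzyme/no-inhibitor ctrls.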
# [11] = system: Zika virus NS2B-NS3 protease (linked construct); test: 384 well plate NINDS Rhodamine confirmatory qHTS for Zika virus inhibitors (AID 1347164);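 also: fluorescence from protease cleavage of Ac-LKRR-rhodamine 110 substrate; potency is read from the fitted curve at half-maximal effect; nearly all actives have a fitted effect of over 65% in size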
# Summary of the method: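 Linked NS2B-NS3 protease (final 5, 30 or 60 nM) preincubated ~15 minutes with compounds, then 10 microM Ac-LKRR-Rhodamine 110 added. Fluorescence (485/538 nm) read after 25 minutes at room temperature, normalized to no-enzyme and no-inhibitor controls.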
# [12] = system: Zika virus NS2B-NS3 protease; test: Primary screen GU AMC qHTS for Zika virus inhibitors (AID 1347154); also: nearly all actives have a fitted effect of over 70% in size
# Summary of the method: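 Unlinked Zika NS2B hydrophilic domain/NS3 protease domain noncovalent complex (25 nM final) in 10 mM Tris-HCl pH 8.0, 0.01% Tween 20, with AMC peptide substrate. Fluorescence (ex 340, em 450 nm) change over 15 min, room temperature; percent inhibition fitted to 4-parameter Hill equation.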
smiles,measurement,setting,value
CC(=O)NC(C(=O)OC1CCC(C)(C)C2CC=C3C(=O)OCC3C12C)C(C)C (centres undefined),Potency,[1],inactive
COc1ccccc1Oc1c(NS(=O)(=O)c2ccc(C)cn2)nc(-c2ccncc2)nc1OC,Potency,[1],inactive
same,Potency,[2],inactive
C=C1C(O)CC2C(C(=O)O)=COC(O[C@@H]3O[C@H](COC(=O)c4ccc(O)cc4)[C@@H](O)[C@H](O)[C@H]3O)C12 (some centres undefined),Potency,[1],inactive
same,Potency,[2],inactive
CCC(C)/C=C(C)/C=C/C1=CC2=C(Cl)C(=O)C(C)(OC(C)=O)C(=O)C2=CN1C(CCC(=O)O)C(=O)O (centres undefined),Potency,[1],inactive
same,Potency,[2],inactive
CCc1nnc(NS(=O)(=O)c2ccc(NC(=S)NC(=O)/C=C/c3ccc(F)cc3)cc2)s1,Potency,[1],inactive
same,Potency,[2],inactive
same,Potency,[3],19.7 µM (active)
same,Potency,[4],2.78 µM (active)
same,Potency,[5],3.16 µM (active)
same,Potency,[6],3.16 µM (active)
same,Potency,[7],2.78 µM (active)
same,outcome,[8],inactive
C/C=C(/C)C(=O)OC1CC(C)(C)CC2C3=CCC4C5(C)CCC(OC6OC(C)C(OC7OC(C(=O)O)C(O)C(OC8OC(CO)C(O)C(O)C8OC8OC(CO)C(O)C(O)C8O)C7O)C(O)C6O)C(C)(C)C5CCC4(C)C3(C)C(OC(=O)/C=C/C=C/C=C/CCC)C(OC(C)=O)C12CO (centres undefined),outcome,[1],inactive [at 9.29 µM]
same,outcome,[2],inactive [at 9.29 µM]
C=Cc1cc2oc(-c3ccc(O)c(F)c3)nc2cc1O,Potency,[1],inactive
same,Potency,[2],inactive
COc1cc(C(=O)OCC2=CCC3C(C(=O)O)=COC(O[C@@H]4O[C@H](CO)[C@@H](O)[C@H](O)[C@H]4O)C23)ccc1O (some centres undefined),Potency,[1],inactive
same,Potency,[2],inactive
O=C1C(Cl)=C(N2CCOCC2)C(=O)N1c1ccc(Cl)c(Cl)c1,Potency,[1],inactive
same,Potency,[2],inactive
C[C@@H]1C[C@@H](O)[C@@]23CO[C@]2(CO)C[C@@H](O)CC3[C@@]12CC(c1ccoc1)OC2=O (some centres undefined),Potency,[1],inactive
same,Potency,[2],inactive
CC(=O)OC1CC(=O)C2(C)C3CC4=C(OC(C)CC4=O)OC3(C)CCC2C1(C)C (centres undefined),Potency,[1],inactive
same,Potency,[2],inactive
Nc1nc2c(nc(Sc3ccc(Cl)cc3)n2[C@@H]2O[C@@H]3COP(=O)(O)O[C@H]3[C@H]2O)c(=O)[nH]1,Potency,[1],inactive
same,Potency,[2],inactive
CC1(CO)CC(O)C2(C)CCC3(C)C(=CCC4C5(C=O)CCC(OC6OC(C(=O)O)C(O)C(O)C6OC6OC(C(=O)O)C(O)C(O)C6O)C(C)(C)C5CCC43C)C2C1 (centres undefined),outcome,[1],inactive [at 9.29 µM]
same,outcome,[2],inactive [at 9.29 µM]
O=C(/C=C/c1ccc(O)cc1)OC[C@@]1(O)C=C[C@@H]2C(C(=O)O)=CO[C@@H](O[C@@H]3O[C@H](CO)[C@@H](O)[C@H](O)[C@H]3O)[C@@H]21,Potency,[1],inactive
same,Potency,[2],inactive
CC1(C)[C@H]2C[C@H](C/C=C\CCCC(=O)O)[C@@H](NC(=O)c3csc4ccc(O)cc34)[C@@H]1C2,Potency,[1],inactive
same,Potency,[2],inactive
same,Potency,[4],24.8 µM (active)
same,Potency,[5],14.1 µM (active)
same,Potency,[6],inactive
same,Potency,[7],31.2 µM (active)
CCC(C)/C=C(C)/C=C/C1=CC2=C(Cl)C(=O)C(C)(OC(C)=O)C(=O)C2=CN1CCCCC(N)C(=O)O (centres undefined),Potency,[1],inactive
same,Potency,[2],inactive
O=C(Nc1ccccc1)Nc1ccc(-c2ccc(C(=O)C3CCCC3C(=O)O)cc2)cc1 (centres undefined),Potency,[1],inactive
same,Potency,[2],inactive
same,Potency,[3],27.8 µM (active)
same,Potency,[9],35 µM (active)
same,Potency,[4],4.94 µM (active)
same,Potency,[5],5.01 µM (active)
same,Potency,[6],3.55 µM (active)
same,Potency,[7],3.93 µM (active)
same,Potency,[10],inactive
same,Potency,[11],11.2 µM (active)
same,outcome,[8],inactive
O=S(=O)(O)c1ccc(Nc2ncnc3c2ncn3[C@@H]2O[C@H](CO)[C@@H](O)[C@H]2O)cc1,Potency,[1],inactive
same,Potency,[2],inactive
same,outcome,[12],inactive
same,Potency,[5],inactive
same,Potency,[6],inactive
O=C(c1c2ccccc2cc2ccccc12)N1CCC(N2CCC[C@@H](C(=O)N3CCOCC3)C2)CC1,Potency,[1],inactive
same,Potency,[2],inactive
same,Potency,[5],inactive
same,Potency,[6],inactive
CC(=O)O[C@H]1C[C@@H](O)C(C)(C)C2C[C@@H](OC(C)=O)[C@]3(C)C(CC[C@@]4(C)[C@H](c5ccoc5)OC(=O)[C@H]5O[C@]543)[C@]21C (some centres undefined),Potency,[1],inactive
same,Potency,[2],inactive
same,Potency,[5],inactive
same,Potency,[6],inactive
CC1CC=C2C1CC1(O)C(=O)CC2(C)C1(C)CO (centres undefined),Potency,[1],inactive
same,Potency,[2],inactive
same,Potency,[5],35.5 µM (active)
COCCCc1sc(-c2ccccc2)nc1C(=O)Nc1ccccc1-c1nc2cc(CN3CCCC3)cnc2s1,Potency,[1],inactive
same,Potency,[2],inactive
same,Potency,[5],inactive
same,Potency,[6],inactive
O=C(O)[C@H](Cc1ccccc1)Oc1ccc(-c2ccccc2)cc1,Potency,[1],inactive
same,Potency,[2],inactive
same,Potency,[5],35.5 µM (active)
C=C1CCC2C(C)(C(=O)O)CCCC2(C)C1CC/C(C)=C\CO (centres undefined),Potency,[1],inactive
same,Potency,[2],inactive
same,Potency,[5],inactive
same,Potency,[6],inactive
